# In PubChem BioAssay (NCI):
# This is part of a sample that, as a whole, favours compounds with a hit. Of some 83,000 tested, about 20% had one in any assay.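 Assay: single dose, 48 h. Readout: percent growth (0 = no net growth; negative = cell death). Active: <10.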 Calls of active or inactive are those of the source.
# Test system: UACC-62 melanoma
# Experiment: NCI-60 one-dose screen, 48 h (100 = growth as untreated, 0 = no growth, -100 = all killed)
# Conditions: 10 µM unless noted
# Method: Growth inhibition of the UACC-62 human tumor cell line is measured as a screen for anti-cancer activity. Cells are grown in 96 well plates and exposed to the test compound for 48 hours. Compounds are tested at a single concentration, which is 10^-5 M for most compounds. The reported endpoint is percent growth (GI% or GIPRCNT), where numbers from 0 - 100% represent growth inhibition, and numbers from -100% - 0 represent cell death. For example, a value of 40 represents 60% growth inhibition. A value of 0 means no net growth occurred over the course of the experiment. A value of -40 indicates 40% of cells at the beginning of the experiment died by the end of the experiment. A value of -100 means all cells are dead at the end of the experiment.
# NCI-60 Human Tumor Cell Lines Screen was performed using the standard one-dose NCI protocol, which is described in more detail at https://dtp.cancer.gov/discovery_development/nci-60/default.htm.
# Compounds with GIPRCNT values below 10 were considered active. Activity score was based on GIPRCNT using the following formula: […]
# Score is 0 for GIPRCNT values of 100 or above, 50 for GIPRCNT values of 0, and 100 for GIPRCNT values of -100.
row,Structure (SMILES),growth
1,Nc1cc(-c2c[nH]c3ccc(Cl)cc23)nc2cc(-c3c[nH]c4ccc(Cl)cc34)nn12,70.4% (inactive)
2,OC1CCN(CCCOc2c3ccccc3nc3c2oc2ccccc23)CC1,-57.8% (active)
3,O=C(N/N=C/c1ccc[nH]1)c1[nH]c2ccc(Br)cc2c1-c1ccccc1,13.4% (inactive)
4,COc1cc(OC)c(C2C(Cl)C(=O)N2Nc2ncnc3ccccc23)cc1OC (stereo not given),91.7% (inactive)
5,O=C1c2c(c3c4cc(Br)ccc4[nH]c3c3ccc4ccccc4c23)C(=O)N1CCO,72.6% (inactive)
6,NS(=O)(=O)c1cccc(Nc2nc(SCC(=O)c3ccc(Br)cc3)nc3ccccc23)c1,59.1% (inactive)
7,CCCCCCNC(=O)Oc1ccc(/C(=C(/C)c2ccccc2)c2ccc(OCCN3CCCCCC3)cc2)cc1,44.2% (inactive)
8,COc1ccc(C(=O)/C=C/c2ccc(OCc3ccc(Cl)cc3)c(OC)c2)cc1OC,52.6% (inactive)
9,CCCC(=O)NC(c1ccc2c(c1)OC(F)(F)O2)c1cc(C)c2cccnc2c1O (stereo not given),-16.7% (active)
10,CCOC(=O)c1sc(NCC(=O)Nc2cccc([N+](=O)[O-])c2)c(C(=O)OCC)c1C,-72.4% (active)
11,Nc1c(C(=O)c2ccc(Br)cc2)oc2nc(-c3cnccn3)cc(-c3cccs3)c12,93.7% (inactive)
12,N[C@@H](Cc1cn(-c2c3ccccc3nc3ccccc23)nn1)C(=O)O,93.5% (inactive)
13,COc1ccc(-c2csc(N/N=C/c3c(-c4ccc(S(C)(=O)=O)cc4)nc4ccccn34)n2)cc1,102% (inactive)
14,COc1ccc(NC(=O)c2sc3nc(-c4cnccn4)cc(-c4cccs4)c3c2N)cc1,32.7% (inactive)
15,Clc1ccc2oc3c(NCCCN4CCOCC4)c4ccccc4nc3c2c1,40% (inactive)
16,CN(C)CCCOc1c2ccc(Cl)cc2nc2c1oc1ccc(Cl)cc12,-68.1% (active)
17,Cc1cc(=O)oc2cc(OCCCOc3ccc(/C=C/C(=O)Nc4ccc(Cl)cc4)cc3)ccc12,75.7% (inactive)
18,COc1cc(/C=C/C(=O)c2cc(OC)c(OC)c(OC)c2)ccc1OCc1ccc(F)cc1,43.9% (inactive)
19,O=C1c2c(c3c4cccnc4[nH]c3c3ccc4ccccc4c23)C(=O)N1CCO,46.5% (inactive)
20,c1ccc2c(NCCCN3CCOCC3)c3oc4ccccc4c3nc2c1,-52.1% (active)

row,Structure (SMILES),growth
1,Cc1sc2nc(NCc3ccccc3Cl)[nH]c(=O)c2c1C,75.8% (inactive)
2,[Cl][Ru].c1ccc(-c2cccc(-c3ccccn3)n2)nc1.c1ccc(-c2ccnc3c2ccc2c(-c4ccccc4)ccnc23)cc1,14.2% (inactive)
3,COc1cc2nc(-c3ccc(C)cc3)cc(OCCCNCC3CCCO3)c2cc1OC (stereo not given),96.6% (inactive)
4,CCOC(=O)c1c(Nc2ccccc2)nn2c(N)c(C#N)c(-c3ccccc3)nc12,83.4% (inactive)
5,N#Cc1nc(-c2ccccc2)oc1S(=O)(=O)N1CCN(CCc2ccccn2)CC1,83.6% (inactive)
6,Fc1ccc(-c2nc(C(Cl)Cl)nc3cc(-c4ccccc4)nn23)cc1,40.6% (inactive)
7,O=C1NC(=C(Cl)Cl)/C(=N/S(=O)(=O)N2CCCCC2CC2(C(F)(F)F)N=N2)N1 (stereo not given),38.4% (inactive)
8,CCOC(=O)c1c(Nc2ccccc2)nn2c(N)c(C#N)c(-c3ccc(F)cc3)nc12,84.6% (inactive)
9,CSCCC(C(=O)O)N1C(=O)/C(=C/c2ccc(O)c(O)c2)SC1=S (stereo not given),93.7% (inactive)
10,COc1ccc(/C=N/Nc2ccnc3cc(Cl)ccc23)cc1Cl,-86.4% (active)
11,COc1ccc(/C=C/C(=O)c2ccc(NC(=O)CSc3nnc(-c4ccc5nc(-c6ccc(Cl)cc6)[nH]c5c4)o3)cc2)cc1,83.8% (inactive)
12,CC(C)Sc1nc(Nc2ccc(S(N)(=O)=O)cc2)c(C#N)c(-c2ccc(F)cc2)n1,46.5% (inactive)
13,COc1ccc([C@@H]2c3[nH]c4ccccc4c3CC3C(=O)N(C4CCN(Cc5c(F)cccc5F)CC4)CC(=O)N32)c(OC)c1 (stereo not given in full),78.9% [5.26 µM] (inactive)
14,COc1cc2nc(-c3ccc(Cl)cc3)cc(OCCCNCC3CCCO3)c2cc1OC (stereo not given),-56.2% (active)
15,COc1cc(/C=C/C(=O)c2cc(OC)c(OC)c(OC)c2)ccc1OCc1ccccc1,38.8% (inactive)
16,COc1cccc(-c2nn(-c3ccccc3)cc2-c2ccnc(N3CCN(C(=O)c4ccccc4)CC3)c2)c1,62.4% (inactive)
17,COC1CCN(Cc2ccc3c(NNC(=O)c4cnccn4)nc4cc(F)ccc4n23)C1 (stereo not given),20.7% (inactive)
18,COc1cc(/C=C/C(=O)c2ccc(C)cc2)ccc1Oc1nc(NCCO)nc(N2CCOCC2)n1,53.4% (inactive)
19,Fc1ccc(-c2cc3nc(C(Cl)Cl)nc(-c4ccc(Cl)cc4)n3n2)cc1,53.1% (inactive)
20,N#Cc1nc(-c2ccccc2)oc1N1CC[C@@H](CO)C1,92.4% (inactive)
